ATG4B inhibitor: inhibitors of human ATG4B cysteine protease. inhibition, % at 8.33 µM. Q9Y4P1. 340,000 compounds, 0.51% hits. ATG4B cleavage of LC3-PLA2, NBD-HPC fluorescence, 1 h; in the data active = inhibition above about 40%
Target sequence (Q9Y4P1 whole entry, looked up): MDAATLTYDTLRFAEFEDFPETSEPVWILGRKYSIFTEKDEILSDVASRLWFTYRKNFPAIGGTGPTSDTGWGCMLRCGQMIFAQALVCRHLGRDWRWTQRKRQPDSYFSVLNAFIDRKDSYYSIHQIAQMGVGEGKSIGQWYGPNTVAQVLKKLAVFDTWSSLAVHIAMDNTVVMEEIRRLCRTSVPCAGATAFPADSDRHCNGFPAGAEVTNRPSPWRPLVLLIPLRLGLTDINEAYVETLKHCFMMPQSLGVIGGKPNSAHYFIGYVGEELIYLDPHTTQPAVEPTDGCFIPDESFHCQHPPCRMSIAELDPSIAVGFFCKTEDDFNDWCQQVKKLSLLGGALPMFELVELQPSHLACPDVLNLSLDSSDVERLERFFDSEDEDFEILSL
SKN-1 inh: inhibitors of C. elegans SKN-1. C. elegans VP596 Pgst-4::GFP/RFP ratio, acrylamide-induced, 24 h. 360,000 compounds, 0.49% hits. inhibition, % at 21.8 µM;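 active = interference check ratio from 0.5 to 1.5 plus GFP to RFP signal ratio inhibition reaching or exceeding a fixed threshold, cut at about 30% in these data, passing the limit was not always enough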
M1 PAM: positive allosteric modulators of human M1 muscarinic receptor. activation, % at 3 µM. 360,000 compounds, 0.088% hits. AID 588819. CHO-K1 hM1, Fluo-8 calcium fluorescence, ACh EC20; 0% = ACh EC20, 100% = maximal ACh; in the data active = activation above about 19%, passing the limit was not always enough
CHRM1 agonist: activates human CHRM1 receptor | P11229 | CHO-K1 hM1, Fluo-8 calcium fluorescence, agonist mode; 0% DMSO, 100% acetylcholine EC100 | activation, % at 3 µM | 360,000 compounds, 0.33% hits | AID 588814;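 active = activation above the run's mean compound activation plus 3 SD, cut at about 16% in these data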;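 also: peak over basal fluorescence ratio within a 140 s kinetic read after compound addition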
M1 antag: human CHRM1 antagonism | inhibition, % at 3 µM | 360,000 compounds, 1.3% hits | CHO-K1 hM1, Fluo-8 calcium fluorescence, ACh EC80 antagonist | P11229;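 active = percent inhibition above its own plate's cutoff, namely the mean of that plate's compound wells plus 3 SD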;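 also: peak over basal fluorescence ratio during 140 s after agonist addition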
Myeloid diff 2: promotes myeloid progenitor differentiation | ER-HoxA9 myeloid progenitors, lysozyme-GFP differentiation, flow cytometry | calls only at 10 µM | 360,000 compounds, 1% hits | AID 624256;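 active = normalized GFP-positive differentiation at or above the plate's own cutoff, the solvent-only control mean plus 3 SD; inconclusive = no clear call, values can overlap the other calls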;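 also: cells exposed to compound for four days before flow analysis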
Each line names hits and unclear results; the compound was inactive in the other large screens. The list is not random: actives were taken first. Their share in the collection is about 3.5%.

CCOC(=O)c1ccc(CNC(=O)Cn2nnc(-c3ccc(C)cc3)n2)o1	none
COc1ccc(N(CCC#N)S(=O)(=O)c2cccc3nsnc23)cc1	M1 antag 24.7
COc1ccc(OCc2n(CC(=O)OC3CC(C)CCC3C(C)C)c3ccccc3[n+]2C)cc1 (stereo not drawn)	M1 antag 39
CC(=O)N1CCN(S(=O)(=O)c2cccc(C(=O)OCc3cccc(F)c3)c2)CC1	none
CCCCCCn1c(N2CCN(c3cccc(Cl)c3)CC2)nc2c1c(=O)[nH]c(=O)n2C	SKN-1 inh 38
Cc1cccc(C(=O)NN2C(=O)C3C(c4ccccc4)C=CC(c4ccccc4)C3C2=O)c1 (stereo not drawn)	M1 antag 89.1
O=C(Nc1nnc(-c2ccccc2)o1)c1nc2ccccc2s1	CHRM1 agonist 66
CC(=O)c1ccc2c(c1)N(C)c1ccccc1S2	none
CN(C(=O)CC1C(=O)NCCN1CC1CCCCC1)C1CCOCC1 (stereo not drawn)	none
O=[N+]([O-])c1ccc(OCn2cncn2)cc1	none
COc1cc(NC(=O)c2ccc(N3CCCC3=O)cc2)cc(OC)c1	none
COC(=O)CCC(=O)N1CCCC(N2CCN(c3ccc(OC)cc3)CC2)C1 (stereo not drawn)	none
O=C(c1ccc(CSc2ccc(Cl)cc2)cc1)N1CCCC1	none
Cc1c(-c2ccc(OCc3ccccc3)cc2)nc2ccccc2c1C(=O)O	Myeloid diff 2 active
CCn1cc(/C=C(\NC(=O)c2ccccc2)C(=O)N2CCOCC2)c2ccccc21	none
FC(F)(F)Oc1ccccc1C(c1nnnn1C1CCCC1)N1CCN(C/C=C/c2ccccc2)CC1 (stereo not drawn)	M1 antag 56 (no result: ATG4B inhibitor)
S=C(NCc1ccc(Cl)cc1)Nc1ccncc1	M1 antag 44
FC(F)(F)c1cc(CCN2CCNC[C@@H]2CC2CCCCC2)cc(C(F)(F)F)c1	M1 antag 35.9
Cc1ccc(NC(=O)COC(=O)CCc2c(C)nc3nc(N)nn3c2C)cc1C	none
COc1ccc(S(=O)(=O)Nc2ccc3c(c2)C(=O)N([C@H](C)CO)C[C@H](C)[C@@H](CN(C)C(=O)Nc2c(C)noc2C)OCCCC[C@H](C)O3)cc1	CHRM1 agonist 40 (no result: ATG4B inhibitor)
O=Cc1cn(CCC(=O)O)nc1-c1cccc(Br)c1	none
S=C(NCc1ccncc1)Nc1cccc(Cl)c1	none
CC(C)c1ccc(N2C(=O)CC(NNC(=O)c3ccccc3Cl)C2=O)cc1 (stereo not drawn)	none
Cc1ccc(-c2nsc(SCC(=O)NCc3ccc4c(c3)OCO4)n2)cc1	none
CC(C)(C)c1ccc(C(=O)NC(=S)NCc2cccnc2)cc1	none
COc1ccc(OCC(=O)Nc2ccccc2-c2ccccc2)cc1	none
COc1ccc(C(=O)C2CCCN(C3Cc4ccccc4C3)C2)c(OC)c1 (stereo not drawn)	M1 antag 29
NC(=O)C1CCN(c2oc(-c3ccccc3F)nc2S(=O)(=O)c2ccc(Cl)cc2)CC1	SKN-1 inh 38
CCOC(=O)C(=CNc1ccccc1C)C(=O)OCC	none
Cc1cc(=O)n2c3ccccc3n(CC(O)CN3CCN(Cc4ccccc4)CC3)c2c1C#N (stereo not drawn)	M1 antag 45
CCCCC1OC2(C)OC(=N)C1(C#N)C(C#N)(C#N)C2c1ccccc1 (stereo not drawn)	SKN-1 inh 44
C[C@H]1CN([C@@H](C)CO)C(=O)c2cccc(NS(=O)(=O)c3ccc(F)cc3)c2O[C@H]1CN(C)S(=O)(=O)c1cn(C)cn1	none
C#Cc1ccc([C@H]2C=C(C(=O)OCC=C)O[C@@H](OCCCCO)C2)cc1	none
COc1ccccc1C(C)NC(=O)CN(C)CC(=O)Nc1c(C)cccc1C (stereo not drawn)	none
CCOc1cc(N(CC)CC)ccc1/C=C(/C#N)c1nc2ccccc2[nH]1	CHRM1 agonist 36.0, M1 antag 52.2, Myeloid diff 2 inconclusive
Cc1ccc(NC(=O)c2sc3nc(CCl)[nH]c(=O)c3c2C)c(C)c1	none
Cc1ccc(NC(=S)NCCSc2ccc(Cl)cc2)cc1	M1 antag 56
COc1ccccc1OCCSc1nc2ccccc2n1CC(N)=O	none
Cc1ccc(C(=O)NCC(=O)OCC(=O)N2CC(C)OC(C)C2)cc1 (stereo not drawn)	none
Oc1ccc(Br)cc1C=Nc1ccc2c3c(cccc13)CC2	Myeloid diff 2 active
CN(C)c1ccc(/C=N/NC(=O)C(=O)/C=C2\NC3(CCCC3)Cc3ccccc32)cc1	M1 PAM 25.5
CC1CC1C(=O)OCC(=O)Nc1cccc(Br)c1 (stereo not drawn)	none
CC(C)(C)n1ncc2c(=O)n(CC(=O)NCc3ccccc3Cl)cnc21	none
COc1ccc2ccccc2c1CNC(=O)CC1C(=O)NCCN1CC(C)(C)C (stereo not drawn)	none
COC(=O)[C@@H](Cc1ccccc1)NC(=O)Cn1cc(C)c(=O)[nH]c1=O	none
CCN(CC)CCn1c2ccccc2c2n[nH]c(=S)nc21	M1 antag 36
CNC(=O)c1ccc2snnc2c1	none
c1ccc2sc(SCc3ccc(-c4nnco4)cc3)nc2c1	SKN-1 inh 54
CCn1c2ccccc2c2cc(NC(=O)c3cccc(OC)c3OC)ccc21	Myeloid diff 2 active
Cc1ccc(/C=C2/C(=O)N=C(N)N2C)s1	Myeloid diff 2 active
Cc1cc(C)c(C#N)c(SCC(=O)c2ccccc2)n1	none
Cc1cc(C)c(C#N)c(SCC(O)COc2ccc(Br)cc2)n1 (stereo not drawn)	M1 antag 61.3
O=C(NC1CCCc2ccccc21)C1CCN(S(=O)(=O)c2ccccc2)CC1 (stereo not drawn)	none
Cc1cc(C)nc(NS(=O)(=O)c2ccc(NCN3C(=O)c4ccccc4C3=O)cc2)n1	none (no result: ATG4B inhibitor)
Nc1ccc2nc3c(=O)n(CCc4ccccc4)c(=O)[nH]c3nc2c1	CHRM1 agonist 53, Myeloid diff 2 active
COc1cc(-c2cc(NC=O)c3ncc(-c4ccc(C(C)=O)cc4)n3c2)ccc1O	Myeloid diff 2 inconclusive (no result: ATG4B inhibitor)
COc1ccc(C)cc1Nc1nc(-c2c[nH]c3ccccc23)cs1	Myeloid diff 2 active
CCN1C(=O)[C@H]2[C@H]3CN=C(SC)N3[C@@](CC)(C(=O)OC)[C@H]2C1=O	none
C[C@H](NC(=O)c1nc[nH]c1C(=O)N[C@@H](C)c1ccccc1)c1ccccc1	none
Cn1c(=O)c2c(nc(SCC(=O)N3CCc4ccccc4C3)n2C)n(C)c1=O	CHRM1 agonist 16.5
CC1=CC(=O)C(C(C)=Nc2cccc(Cl)c2)C(=O)O1 (stereo not drawn)	none
CN(C)c1ccc(C(C(=O)NCC2CCCO2)N(Cc2ccccc2)C(=O)c2snc(C(N)=O)c2N)cc1 (stereo not drawn)	M1 antag 26 (no result: Myeloid diff 2)
CCCCn1c(=O)[nH]c2nc3cc(N)ccc3nc2c1=O	CHRM1 agonist 25
CC(=O)Nc1ccc(/C=N/N2CCCCC2)cc1	CHRM1 agonist 35
Cc1ccc(NC(=S)NC(=O)Cc2ccccc2)c(O)c1	CHRM1 agonist 18
